Screening data deposited in PubChem by National Center for Advancing Translational Sciences (NCATS).
D1 potentiator = potentiators of human D1 dopamine receptor. HEK293 TREx D1 cells, calcium flux, dopamine EC20 potentiation. potentiation, % at 10 µM. 0.036% of 360,000 active; in the data active = potentiation above about 30%
D1 antagonist = antagonists of human D1 dopamine receptor; HEK293 TREx D1 cells, calcium flux, dopamine EC80; active compounds read low; activity change, negative = inhibition, % at 10 µM; 3.2% of 360,000 active; AID 504652; in the data active = activity change below about -30%
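Kinetic fluorescence of a calcium dye serves as the read-out. D1-expressing Hek293 Trex cells, induced overnight at 30 C, are exposed to compound for 180 s before an EC80 dopamine addition, then read 180 s further.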
D1 ag = human D1 receptor agonism; 1% of 360,000 active; activation, % at 2 µM; HEK293 T-REx D1 cells, calcium flux, agonist mode; in the data active = activation above about 30%
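Tetracycline-induced HEK293 TREx D1 cells, force-coupled to calcium signalling, were dye-loaded with a no-wash calcium kit. Compound was pin-added after a 10 s baseline. Fluorescence was read kinetically at 1 cycle/s for 180 s, with calcium rises flagged as agonism.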
TRHR agonist-1 = TRH receptor (human) agonism; 0.18% of 360,000 active; activation, % at 2 µM; P34981; AID 493084; TRHR cells, calcium flux fluo-8, FDSS agonist mode; in the data active = activation above about 30%
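Read-out: compound-evoked intracellular calcium rise in TRHR cells, fluo-8 dye, kinetic FDSS fluorescence at 1 s/cycle following a 10-cycle baseline. Cells cultured overnight before dye loading (30 min–1.5 h, RT).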
TRHR enhancer-1 = allosterically enhances the human TRH receptor. AID 493056. TRHR cells, fluo-8 calcium fluorescence, EC20 TRH enhancement. 0.66% of 360,000 active. enhancement, % at 2 µM; in the data active = enhancement above about 30%
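Enhancer read-out: after compound pinning and an initial kinetic agonist-mode read, an EC20 of TRH (10 nM final) was injected and fluo-8 calcium signal (Ex 480/Em 530) followed at 1 s/cycle for 100 cycles in TRHR-expressing cells.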
USP1 inh = blocks the human USP1/UAF1 deubiquitinase complex; Potency, µM (highest dose often 57.1 µM), usual class: inhibitors; recombinant USP1/UAF1, Ub-Rhodamine cleavage fluorescence; O94782; AID 743255; 0.23% of 390,000 active; note: nearly all actives have a fitted effect of over 60% in size
Target sequence (O94782 whole entry, looked up): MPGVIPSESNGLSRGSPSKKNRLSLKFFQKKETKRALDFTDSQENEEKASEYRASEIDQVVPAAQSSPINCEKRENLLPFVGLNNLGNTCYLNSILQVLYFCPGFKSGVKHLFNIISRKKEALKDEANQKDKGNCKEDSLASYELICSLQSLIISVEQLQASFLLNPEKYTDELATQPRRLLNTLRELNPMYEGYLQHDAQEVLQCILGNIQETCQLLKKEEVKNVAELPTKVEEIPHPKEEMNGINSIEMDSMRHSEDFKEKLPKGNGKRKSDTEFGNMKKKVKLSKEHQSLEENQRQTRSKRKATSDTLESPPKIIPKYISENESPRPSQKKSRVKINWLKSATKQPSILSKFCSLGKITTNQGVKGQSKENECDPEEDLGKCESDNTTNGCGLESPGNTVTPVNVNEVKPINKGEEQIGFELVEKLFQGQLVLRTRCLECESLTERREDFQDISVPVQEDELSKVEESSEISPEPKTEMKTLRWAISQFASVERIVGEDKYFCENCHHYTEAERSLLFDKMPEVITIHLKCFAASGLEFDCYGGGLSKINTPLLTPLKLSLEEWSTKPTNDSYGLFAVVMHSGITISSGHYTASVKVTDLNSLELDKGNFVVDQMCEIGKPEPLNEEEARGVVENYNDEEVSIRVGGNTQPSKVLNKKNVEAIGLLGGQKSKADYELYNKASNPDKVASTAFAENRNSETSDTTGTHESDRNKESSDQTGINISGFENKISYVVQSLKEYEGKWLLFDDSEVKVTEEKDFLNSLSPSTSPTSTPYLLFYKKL
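USP1/UAF1 complex (1 nM) preincubated 15 min at room temperature with compound, then Ub-Rho substrate (150 nM final) added. Kinetic fluorescence at 480/540 nm over 6 reads at 60 s intervals; 50 mM HEPES pH 7.8, 0.5 mM EDTA, 0.1 mg/ml BSA, 1 mM TCEP, 0.01% Tween-20.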
TRHR enhancer-2 = confirmation of human TRH receptor allosteric enhancers; 970 tested, under 10 active; shares compounds with TRHR enhancer-1; TRH receptor cell assay, enhancer confirmation qHTS; activity change, negative = inhibition, % at 46.1 µM;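 note: compound effect scored on response to added TRH at EC20 of 10 nM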
TRHR agonist-2 = human TRH receptor agonism confirmation; Potency, µM (titrated, usually from 46.1 µM), most hits filed as activators; shares compounds with TRHR enhancer-1; AID 493078; TRHR-expressing cells, agonist activation read-out; 8% of 970 active; note: nearly all actives have a fitted effect of over 75% in size
Large screens that a line does not name were inactive (follow-up assays come after a bar, where shown). This is a sample that favours compounds with a hit; in the whole collection about 4.4% have one here. Unless noted, calls come from the whole dose curve; as a rule, active = well fitted curve in the direction sought with a large enough effect; inconclusive = small, poorly fitted or top-dose-only effect, or another doubt; inactive = no such curve, though single readings can be large; an effect the other way counts as inactive or inconclusive.

Cc1ccc(-c2nc3ccccc3c(=O)n2-c2ccc(O)cc2)cc1	none
CCc1ccccc1NC(=O)c1cccn(Cc2ccccc2F)c1=O	none
NNC(=O)c1ccc(O)cc1	TRHR enhancer-1 46.6 | TRHR enhancer-2 inactive | TRHR agonist-2 inactive
C#CCN1CCN(c2ccc(F)cc2)CC1	none
CC(C)N1CC=C(c2c[nH]c3ccccc23)CC1	none
Cc1ccccc1-n1c(O)c(/C=C/C=Nc2ccccc2)c(=O)[nH]c1=O	D1 ag 40.6, TRHR agonist-1 32.0, USP1 inh 31.6µM | TRHR enhancer-2 inconclusive | TRHR agonist-2 20.6µM
C=CCn1c(=O)/c(=C\c2ccccn2)s/c1=C(/C#N)C(=O)NCC1CCCO1 (stereo unspecified)	D1 ag 150.8, TRHR agonist-1 46.3 | TRHR enhancer-2 inactive | TRHR agonist-2 inconclusive
CN1CCN(c2ccc(N)cc2)CC1	TRHR enhancer-1 88.6 (no result: D1 antagonist) | TRHR enhancer-2 inactive | TRHR agonist-2 inactive
CC(C)CNP(=S)(c1ccccc1)C(C)(C)C (stereo unspecified)	TRHR enhancer-1 43.1 | TRHR enhancer-2 inactive | TRHR agonist-2 inactive
Cn1c(O)c(/C=C/C=Nc2ccccc2)c(=O)n(C)c1=S	D1 ag 64.1, TRHR agonist-1 44.6 | TRHR enhancer-2 inactive | TRHR agonist-2 inactive
O=C1NCCOC(=O)[C@H](Cc2ccc(F)cc2)CC/C=C/C[C@H]1CC(=O)N(CCO)Cc1ccccc1	none (no result: D1 potentiator, D1 antagonist, D1 ag, TRHR agonist-1, TRHR enhancer-1)
O=c1c2ccccc2nc(-c2ccccc2)n1-c1ccc(O)cc1	TRHR enhancer-1 46.5 | TRHR enhancer-2 inactive | TRHR agonist-2 inactive
Cc1ccc(NC(=O)Cn2cc(C(=O)c3ccccc3)c3ccccc32)cc1	USP1 inh inconclusive
COC(=O)C1=C(c2ccc(F)cc2F)C[C@@H]2CC[C@H]1N2C(=O)N1CCCC1	none
